About 2,000 (36%) of roughly 5,500 compounds were called active. Inconclusive results (about 18%) are left out. Cut-off read from the data, not from the text of the source: active = normalized growth mostly below about 0.91 (no sharp cut-off); inconclusive = no clear call, values can overlap the other calls; inactive = mostly above about 0.92. The list shows a part of the results.
Assay: chemical genetic growth profiling, strain panel (AID 1159580);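 note: tested at 20 µM; growth read once vehicle control cultures reached saturation at 30 °C; 1 = growth at the plate median or of vehicle wells; lower values mean less growth of the strain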
Conditions: growth OD

Measured: normalized growth

C[C@H]1O[C@@H](O[C@H]2[C@@H](O)C[C@H](O[C@H]3[C@@H](O)C[C@H](O[C@H]4CC[C@]5(C)C6C[C@@H](O)[C@]7(C)[C@@H](C8=CC(=O)OC8)CC[C@]7(O)C6CC[C@@H]5C4)O[C@@H]3C)O[C@@H]2C)C[C@H](O)[C@@H]1O (some centres undefined)
inactive: S. cerevisiae deletion strains, locus YJR043C, strain POL32, hits give low values 1.01 | S. cerevisiae deletion strains, locus YJR066W, strain TOR1, hits give low values 0.966 | S. cerevisiae deletion strains, locus YKL009W, strain mrt4, hits give low values 0.969 | S. cerevisiae deletion strains, locus YKL068W, hits give low values 0.986 | S. cerevisiae deletion strains, locus YKL085W, strain MDH1 (second series), hits give low values 0.991 | S. cerevisiae deletion strains, locus YKL085W, strain MDH1, hits give low values 0.991 | S. cerevisiae deletion strains, locus YKL160W, strain elf1, hits give low values 0.93 | S. cerevisiae deletion strains, locus YKR001C, strain vps1, hits give low values 0.971 | S. cerevisiae deletion strains, locus YKR026C, strain gcn3, hits give low values 1 | S. cerevisiae deletion strains, locus YKR091W, strain srl3, hits give low values 0.984 | S. cerevisiae deletion strains, locus YLL001W, strain dnm1, hits give low values 0.921 | S. cerevisiae deletion strains, locus YLL026W, hits give low values 0.999 | S. cerevisiae deletion strains, locus YLL041C, strain sdh2, hits give low values 1 | S. cerevisiae deletion strains, locus YLR027C, strain aat2, hits give low values 1.03 | S. cerevisiae deletion strains, locus YLR039C, strain RIC1, hits give low values 0.973 | S. cerevisiae deletion strains, locus YLR058C, strain SHM2, hits give low values 1 | S. cerevisiae deletion strains, locus YLR102C, strain apc9, hits give low values 0.977 | S. cerevisiae deletion strains, locus YLR113W, strain HOG1, hits give low values 1.09 | S. cerevisiae deletion strains, locus YLR221C, strain rsa3, hits give low values 1.01 | S. cerevisiae deletion strains, locus YLR258W, strain gsy2, hits give low values 1.01 | S. cerevisiae deletion strains, locus YLR262C, strain YPT6 (second series), hits give low values 0.956 | S. cerevisiae deletion strains, locus YLR262C, strain YPT6, hits give low values 0.984 | S. cerevisiae deletion strains, locus YLR268W, strain sec22, hits give low values 0.959 | S. cerevisiae deletion strains, locus YLR320W, strain mms22, hits give low values 0.969 | S. cerevisiae deletion strains, locus YLR330W, strain CHS5, hits give low values 0.983 | S. cerevisiae deletion strains, locus YLR342W, strain FKS1 (second series), hits give low values 1.02 | S. cerevisiae deletion strains, locus YLR342W, strain FKS1, hits give low values 0.983 | S. cerevisiae deletion strains, locus YLR357W, strain rsc2, hits give low values 0.999 | S. cerevisiae deletion strains, locus YLR370C, strain arc18, hits give low values 0.994 | S. cerevisiae deletion strains, locus YLR371W, strain rom2, hits give low values 0.997 | S. cerevisiae deletion strains, locus YLR384C, strain iki3, hits give low values 1 | S. cerevisiae deletion strains, locus YLR418C, strain cdc73, hits give low values 1.01 | S. cerevisiae deletion strains, locus YML016C, strain PPZ1, hits give low values 0.998 | S. cerevisiae deletion strains, locus YML032C, strain rad52, hits give low values 0.988 | S. cerevisiae deletion strains, locus YML120C, strain ndi1, hits give low values 0.946 | S. cerevisiae deletion strains, locus YML124C, strain tub3, hits give low values 0.992 | S. cerevisiae deletion strains, locus YMR058W, strain fet3, hits give low values 0.984 | S. cerevisiae deletion strains, locus YMR078C, strain ctf18, hits give low values 0.981 | S. cerevisiae deletion strains, locus YMR125W, strain sto1, hits give low values 0.925 | S. cerevisiae deletion strains, locus YMR129W, hits give low values 0.996 | S. cerevisiae deletion strains, locus YMR205C, strain PFK2, hits give low values 0.942 | S. cerevisiae deletion strains, locus YMR223W, strain ubp8, hits give low values 0.993 | S. cerevisiae deletion strains, locus YMR231W, strain pep5, hits give low values 0.998 | S. cerevisiae deletion strains, locus YMR307W, strain GAS1, hits give low values 1.09 | S. cerevisiae deletion strains, locus YNL067W, strain RPL9B, hits give low values 1.03 | S. cerevisiae deletion strains, locus YNL071W, strain lat1, hits give low values 1 | S. cerevisiae deletion strains, locus YNL128W, strain TEP1, hits give low values 0.977 | S. cerevisiae deletion strains, locus YNL183C, strain NPR1, hits give low values 0.985 | S. cerevisiae deletion strains, locus YNL209W, strain ssb2, hits give low values 0.995 | S. cerevisiae deletion strains, locus YNL233W, strain BNI4, hits give low values 1.01 | S. cerevisiae deletion strains, locus YNL248C, strain rpa49, hits give low values 0.973 | S. cerevisiae deletion strains, locus YNL250W, strain rad50, hits give low values 0.974 | S. cerevisiae deletion strains, locus YNL271C, strain bni1, hits give low values 0.996 | S. cerevisiae deletion strains, locus YNL298W, strain CLA4, hits give low values 0.986 | S. cerevisiae deletion strains, locus YNL307C, strain MCK1, hits give low values 0.988 | S. cerevisiae deletion strains, locus YNL322C, strain KRE1 (second series), hits give low values 0.995 | S. cerevisiae deletion strains, locus YNL322C, strain KRE1, hits give low values 0.996 | S. cerevisiae deletion strains, locus YNR049C, strain mso1, hits give low values 0.986 | S. cerevisiae deletion strains, locus YNR052C, strain pop2, hits give low values 0.993 | S. cerevisiae deletion strains, locus YOL006C, strain TOP1, hits give low values 0.959 | S. cerevisiae deletion strains, locus YOL012C, strain htz1 0.951 | S. cerevisiae deletion strains, locus YOL147C, strain pex11, hits give low values 0.99 | S. cerevisiae deletion strains, locus YOR001W, strain rrp6, hits give low values 1.06 | S. cerevisiae deletion strains, locus YOR061W, strain CKA2, hits give low values 0.984 | S. cerevisiae deletion strains, locus YOR069W, strain VPS5, hits give low values 0.992 | S. cerevisiae deletion strains, locus YOR070C, strain gyp1, hits give low values 0.999 | S. cerevisiae deletion strains, locus YOR080W, strain dia2, hits give low values 0.985 | S. cerevisiae deletion strains, locus YOR083W, strain WHI5, hits give low values 0.945 | S. cerevisiae deletion strains, locus YOR106W, strain vam3, hits give low values 0.947 | S. cerevisiae deletion strains, locus YOR136W, strain idh2, hits give low values 0.974 | S. cerevisiae deletion strains, locus YOR144C, strain elg1, hits give low values 0.988 | S. cerevisiae deletion strains, locus YOR184W, strain ser1, hits give low values 0.979 | S. cerevisiae deletion strains, locus YOR231W, strain MKK1, hits give low values 1.04 | S. cerevisiae deletion strains, locus YOR265W, strain rbl2, hits give low values 0.993 | S. cerevisiae deletion strains, locus YOR270C, strain vph1, hits give low values 0.92 | S. cerevisiae deletion strains, locus YOR290C, strain snf2, hits give low values 0.973 | S. cerevisiae deletion strains, locus YOR316C, strain cot1, hits give low values 0.983 | S. cerevisiae deletion strains, locus YPL051W, strain arl3, hits give low values 1 | S. cerevisiae deletion strains, locus YPL078C, strain atp4, hits give low values 0.932 | S. cerevisiae deletion strains, locus YPL106C, strain sse1, hits give low values 1 | S. cerevisiae deletion strains, locus YPL240C, strain hsp82, hits give low values 0.99 | S. cerevisiae deletion strains, locus YPL241C, strain CIN2, hits give low values 0.998 | S. cerevisiae deletion strains, locus YPL256C, strain CLN2, hits give low values 1.04 | S. cerevisiae deletion strains, locus YPR119W, strain clb2, hits give low values 1 | S. cerevisiae deletion strains, locus YPR141C, strain kar3, hits give low values 0.984 | S. cerevisiae deletion strains, locus YPR163C, strain tif3, hits give low values 0.977 | S. cerevisiae deletion strains, locus YPR167C, strain met16, hits give low values 0.977 | S. cerevisiae deletion strains, strain wtn01, hits give low values 0.997 | S. cerevisiae strains, strain wild type, hits give low values 1
